Cruzain inh noDet – blocks cruzain activity in detergent-free assay | Potency, µM, for the others: max response, negative = inhibition, most hits filed as inhibitors | 2.3% of 200,000 active | purified cruzain, Z-FR-AMC fluorescence, no detergent;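 note: plate controls were enzyme without inhibitor for no effect and buffer without enzyme for full effect; nearly all actives have a fitted effect of over 40% in size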
Target sequence (P25779 123-467 limits assumed): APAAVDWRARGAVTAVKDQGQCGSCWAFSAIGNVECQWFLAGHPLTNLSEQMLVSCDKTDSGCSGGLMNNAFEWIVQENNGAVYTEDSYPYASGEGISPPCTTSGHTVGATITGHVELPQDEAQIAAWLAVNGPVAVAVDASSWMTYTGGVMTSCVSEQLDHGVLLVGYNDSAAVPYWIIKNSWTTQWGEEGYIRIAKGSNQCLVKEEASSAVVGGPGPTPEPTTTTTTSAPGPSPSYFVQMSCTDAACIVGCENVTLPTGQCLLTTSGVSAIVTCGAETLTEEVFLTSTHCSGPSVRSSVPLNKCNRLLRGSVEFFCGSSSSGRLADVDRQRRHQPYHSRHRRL
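Detergent-free condition (0.00005% Triton X-100) in acetate buffer pH 5.5 with DTT. 1.5 nM enzyme and compound were pre-mixed 15 min, then 2 uM Z-FR-AMC substrate added; reaction progress from fluorescence change between first and third reads (60 s).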
Cruzain Triton – cruzain (T. cruzi) inhibition with detergent | P25779 | purified cruzain, Z-FR-AMC fluorescence, 0.01% Triton | Potency, µM, for inactives: max response, negative = inhibition, hits mostly inhibitors | 0.43% of 200,000 active;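 note: plate controls were neutral wells for no effect and buffer without enzyme for full effect; nearly all actives have a fitted effect of over 40% in size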
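Compounds were screened in titration against cruzain (1.5 nM) with 0.01% Triton X-100 to counter colloidal aggregation. Activity was the AMC fluorescence increase over 60 s after adding 2 uM Z-FR-AMC at pH 5.5.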
* hit, by the source's call; ? = inconclusive. Most compounds without a hit are left out; they make up all but 2.6% or so of the library. Calls come from the whole dose curve; as a rule, active = well fitted curve in the direction sought with a large enough effect; inconclusive = small, poorly fitted or top-dose-only effect, or another doubt; inactive = no such curve, though single readings can be large; an effect the other way counts as inactive or inconclusive. Potency is the fitted concentration of half-maximal effect.

SMILES | Cruzain inh noDet | Cruzain Triton
CCCc1nnc(NC(=O)c2cc3ccccc3oc2=O)s1 | -9% | 2%
COC(=O)c1cccc(-n2nnnc2SCC(=O)Nc2nc3c(s2)CCCC3)c1 | ? | -2%
Cc1ccc(NC(=O)c2ccc(OC(=O)c3cc4ccccc4o3)cc2)cc1 | 7.9µM* | -2%
CCCn1c(SC(C(=O)Nc2cccc(OC)c2)c2ccccc2)nc2ccccc2c1=O (stereo not drawn) | 10µM* | -4%
CCOC(=O)Cc1ccc(NC(=O)Nc2nnc(N3CCCCC3C)s2)cc1 (stereo not drawn) | ? | -7%
COc1cc(NC(=S)NC(=O)c2ccccc2C)ccc1NC(=O)c1cccs1 | -21% | 1%
COc1cccc(NC(=O)C2CCN(S(=O)(=O)c3c(C)noc3/C=C/c3cccs3)CC2)c1 | 16µM* | -3%
Nc1cc(C(=O)O)ccc1Nc1ccccc1 | -4% | -1%
Cc1cc(-c2csc(N)n2)c(C)n1C | ? | -30%
O=C(Cn1cc(S(=O)(=O)N2CCN(c3ccccc3F)CC2)c2ccccc2c1=O)Nc1ccc(F)cc1Cl | ? | -1%
COC(=O)c1c(NC(=O)CSc2nc3ccccc3c(=O)n2Cc2ccco2)sc(C)c1C | 25µM* | -2%
OCCCN=C1CCCCC1 | 8% | 3%
O=C1OC(/C=C/c2ccc(Cl)cc2Cl)=NC/1=C\c1cccs1 | 25µM* | ?
Cc1ccc(S(=O)(=O)c2nc(-c3ccccc3F)oc2NCc2ccccc2)cc1 | 0% | -2%
O=C(Nc1cc(-c2nc3ccccc3o2)ccc1Cl)c1cccc2c(Cl)cccc12 | 12% | 1%
COCCn1c(=NC(=O)c2ccc(S(=O)(=O)N3CCc4ccccc4C3)cc2)sc2cc(OC)ccc21 | 4µM* | -3%
CC(C)(C)c1ccc(C(=O)NCC(=O)OCC(=O)c2ccc3c(c2)-c2ccccc2C3)cc1 | 25µM* | -4%
CN(C)c1ccc(CC(=O)c2nc3ccccc3s2)cc1 | 20µM* | -4%
Cn1c(N)c(C(=O)COC(=O)c2cc(-c3ccccc3)nc3ccccc23)c(=O)n(Cc2ccccc2)c1=O | 13µM* | 0%
Cn1c(=O)c(C(=O)COC(=O)c2cc(-c3ccccc3)nc3ccccc23)c(N)n(Cc2ccccc2)c1=O | 10µM* | 0%
COc1ccccc1NC(=O)c1sc(NC(=O)c2ccco2)c(C#N)c1C | -5% | -2%
COc1cc2nc(Nc3cccc(C)c3)nc(N)c2cc1OC | 3% | ?
Cc1ccc(N/N=C/c2ccc3c(c2)OCCO3)cc1Cl | 20µM* | 3%
O=C(c1ccc2c(c1)N(Cc1ccccc1F)C(=O)c1ccccc1S2(=O)=O)N1CCc2ccccc21 | 3% | 0%
O=S(=O)(c1ccc(Cl)c(Cl)c1)N1CCc2nc3ccccc3n2CC1 | 10µM* | -6%
SMILES | Cruzain inh noDet | Cruzain Triton
O=C1N=c2ccccc2=C1c1sc(=S)n(CC2CCCO2)c1O (stereo not drawn) | -13% | 8%
COC(=O)c1c(NC(=O)COc2ccccc2Cl)sc2c1CCC(C(C)(C)C)C2 (stereo not drawn) | -7% | 3%
COc1ccc(-c2cc(C(=O)Nc3sc4c(c3C(N)=O)CCC(C)C4)no2)cc1 (stereo not drawn) | -4% | -2%
O=c1cc(-c2ccc(O)c(O)c2)oc2cc(O)cc(O)c12 | -19% | -13%
O=C(CCCn1ccc2cc(S(=O)(=O)N3CCCC3)ccc21)NCc1ccc(Cl)cc1 | 19% | -7%
NCCCCNS(=O)(=O)c1ccc2c(Cl)cccc2c1 | 4% | -2%
COc1ccccc1CNC(=O)c1cnc2sc(N3CCOCC3)nn2c1=O | 3% | -2%
CCC(CC)C(=O)Nc1ccc(C(=O)OCc2cc(=O)n3nc(C4CC4)sc3n2)cc1 | 25% | -2%
COc1cc2c(cc1NS(=O)(=O)N1CCCC1)oc1ccccc12 | 14% | -8%
CC(C)C(NC(=O)OCc1ccccc1)C(=O)O (stereo not drawn) | -2% | 7%
NC(=S)c1ccc[n+]([C@@H]2O[C@@H](COP(=O)([O-])OP(=O)(O)OC[C@H]3O[C@@H](n4cnc5c(N)ncnc54)[C@H](OP(=O)(O)O)[C@H]3O)C(O)C2O)c1 (stereo partly drawn) | 5% | 5%
CC(=O)c1nn(-c2cccc(Br)c2)cc1C(=O)c1ccc2ccccc2c1 | 10µM* | 4%
Cc1cccc(NC(=O)CSc2nnc(NC(=O)CN3CCCCC3)s2)c1 | -14% | -4%
COc1ccc(S(=O)(=O)N(CC(=O)Nc2ccc(OC)cc2OC)c2ccc(Cl)cc2)cc1 | -5% | -3%
CCc1ccc(S(=O)(=O)/N=C2/C=C(Sc3ncn[nH]3)C(=O)c3ccccc32)cc1 | 25µM* | -14%
CCSc1nnc(NC(=O)c2cc(-c3ccc(C)c(C)c3O)n[nH]2)s1 | 4µM* | -2%
COc1ccc([N+](=O)[O-])cc1NC(=O)C(C)c1ccccc1 (stereo not drawn) | -4% | -7%
Cc1cccc(NC(=O)Cn2ncc3c4ccccc4n(Cc4ccccc4)c3c2=O)c1C | -7% | -2%
CCc1nnc(NC(=O)CSc2nc3c([nH]c4ccccc43)c(=O)n2-c2ccc(OC)cc2)s1 | 20% | -4%
COC(=O)Cn1c(=O)c2cccn2c2ccc(F)cc21 | 6% | -4%
Cc1ccc(NC(=O)c2c(Nc3ccccc3C)sc(C(=O)c3ccccc3)c2N)cc1 | 6.3µM* | -1%
COc1cc(/C=N/Nc2cccc(C)c2)ccc1OC(=O)c1cccs1 | 16µM* | -3%
Cc1ccc(C(=O)c2oc3ccccc3c2NC(=O)c2cc(-c3ccccc3O)n[nH]2)cc1 | ? | 0%
CC(=O)O[C@]1(C(C)=O)CC[C@H]2C3C=C(Cl)C4=CC(=O)[C@@H]5C[C@H]5[C@]4(C)C3CC[C@@]21C (stereo partly drawn) | ? | -12%
C/C(=N\NC(=O)CNC(=O)C(c1ccccc1)c1ccccc1)c1ccccc1 | 13µM* | 5%
SMILES | Cruzain inh noDet | Cruzain Triton
Cc1sc2cc3c(c(C(=O)c4ccccc4)[n+]2c1C)-c1cccc2cccc-3c12 | -29% | -16%
COc1cccc(N=Nc2c(N)[nH]n3c(=O)cc(-c4ccccc4)nc23)c1 | 13µM* | 0%
COc1ccc2c(c1)c(CC(=O)Nc1cc(C)ccc1C)c(C)n2C(=O)c1ccc(Cl)cc1 | 13µM* | -5%
CCOC(=O)c1c(NC(=O)CN2C(=O)c3ccccc3C2=O)sc(Cc2ccc3c(c2)OCO3)c1C | 10µM* | -1%
Cc1cccc(OCC(=O)OCc2cc(=O)n3nc(C4CCCCC4)sc3n2)c1 | 4% | -2%
COc1ccc(/C=N/NC(=S)Nc2ccccc2)cc1COc1ccccc1F | 13µM* | -4%
Cc1ccc(/C=C/c2onc(C)c2S(=O)(=O)N2CCC(C(=O)NCC(C)c3ccccc3)CC2)cc1 (stereo not drawn) | -3% | -2%
CCc1ccc(NCCC(=O)c2ccc(Br)cc2)cc1 | 1% | -5%
Cc1cc(NC(c2nnc(-c3ccccc3)o2)c2ccccc2F)ccc1Br (stereo not drawn) | -2% | 0%
Cc1ccc(S(=O)(=O)c2[nH]c(-c3ccccc3)nc2SC(C)C(=O)O)cc1 (stereo not drawn) | -2% | -3%
COc1ccc(CNC(=O)CC(c2ccc(OC)c(OC)c2)N2Cc3ccccc3C2=O)cc1 (stereo not drawn) | 9% | -1%
O=C(CCCn1c(=O)c2ccccc2n(CC(=O)Nc2cccc(Cl)c2)c1=O)NCc1ccc2c(c1)OCO2 | -3% | -4%
COc1ccc(-c2cnc(C)o2)cc1S(=O)(=O)Nc1ccc(OC(F)(F)F)cc1 | ? | -12%
CC(/C=N/N1CCN(c2ccc(C)cc2)CC1)=C\c1ccccc1 | -29% | -1%
